Our source for the Potency and activity change, negative = cytotoxic values is PubChem BioAssay (Tox21).

Records with an inconclusive call do not appear. A call without a number means that no potency is given here. Active and inactive are the calls of the source. Calls follow the shape of the dose curve; as a rule, active = well fitted cell-killing curve with a large enough effect in the repeat runs; inconclusive = weak or mixed curves, or effect the other way; inactive = flat fitted curve, though single readings scatter.

The experiment can be described thus: qHTS RealTime-Glo MT Cell Viability Assay in HepG2 cells - 40 hour (AID 1224870). Also: nearly all actives have a fitted effect of over 50% in size. The following applies: RealTime-Glo luminescence; series mostly up to 76.8 µM. From the text: National Center for Advancing Translational Sciences [NCATS]
NIH Chemical Genomics Center [NCGC]
U.S. Environmental Protection Agency [EPA]
National Institutes of Environmental Health Sciences [NIEHS]
National Toxicology Program [NTP]
U.S. Food and Drug Administration [FDA]
Measure of cell viability is critical in the cell-base assay. Analysis of cell viability is necessary for the characterization of cell responses to cytotoxic drugs and environmental stress. A RealTime-Glo MT Cell Viability Assay to monitor cell viability in real time of continues cell culture during 40 hours of compound treatment was used to screen Tox21 10K library compounds in HepG2 cells. The RealTime-Glo MT Cell Viability Assay is a nonlytic, homogeneous, bioluminescent method to measure cell viability in real time using a simple, plate-based method. The assay involves adding NanoLuc luciferase and a cell-permeant prosubstrate to cells in culture. Viable cells reduce the proprietary prosubstrate to generate a substrate for NanoLuc luciferase. This substrate diffuses from cells into the surrounding culture medium, where it is rapidly used by the NanoLuc Enzyme to produce a luminescent signal. The signal correlates with the number of viable cells, making the assay well suited for cytotoxicity studies.
Tox21 Assay Protocol Summary:
The mixture of HepG2 cell suspension and reagents were dispensed at 600cells/6 ul/well in 1536-well tissue culture treated black solid bottom plates using a Multidrop dispenser. After the assay plates were incubated at a 37 C/5% CO2 incubator for 5 hours, 23 nL of compounds dissolved in DMSO, positive and negative controls was transferred to the assay plate by a pintool work station. The plates were incubated at 37 C for 40 hours. The luminescence intensity were measured at 0h, 8h, 16h, 24h, 32h and 40h time points using ViewLux plate reader during compound treatment.
On the technique in general: Quantitative high-throughput screening tests each substance at several concentrations.
Take `CN1COCN(Cc2cnc(Cl)s2)/C1=N\[N+](=O)[O-]`: the Potency result was “inactive”.
Still for that read-out and setting: with `CCCC[N+](=O)[O-]` the entry was “inactive”.
Take `Clc1cc2c(cc1Cl)Oc1cc(Cl)c(Cl)cc1O2`: the activity change, negative = cytotoxic was -10.5% [at 0.29 µM] (inactive).
For the molecule `C=C(Cl)CCl`, the Potency entry is “inactive”.
Still for that read-out and setting: with `Cn1c(N)nc2c3cccnc3ccc21` the entry was “inactive”.
`CCNc1nc(NCC)nc(SC)n1`: the Potency result is “inactive”.
Take `O=C(O)C(F)(F)C(F)(F)C(F)(F)C(F)(F)C(F)(F)C(F)(F)F`: the Potency result was “inactive”.
As to `CCCCCCC(=O)CCCCCC/C=C/C[C@@H](O)[C@H](O)[C@@](N)(CO)C(=O)O`, the activity change, negative = cytotoxic is 0.839% [at 15.8 µM] (inactive).
As for `OCC(Cl)CCl` (stereo not given), the Potency entry is “inactive”.
Still for that read-out and setting: with `COC[C@@H](NC(C)=O)C(=O)NCc1ccccc1` the entry was “inactive”.
Still for that read-out and setting: with `CCCC(C)(COC(N)=O)COC(N)=O` the entry was “inactive”; with `CCOP(=O)(CN(CCO)CCO)OCC`, “inactive”.
Still for that read-out and setting: with `CC[C@H](N)c1ccccc1` the entry was “inactive”.
Regarding `O=C(O)CBr`, the Potency result is “inactive”.
On the same count and under the same terms, with `ClCCN1CCCC1` the entry was “inactive”; with `CCCCCCCCSC(=O)Oc1cc(Cl)nnc1-c1ccccc1`, “inactive”; with `Cl/C=C/CCl`, “inactive”.
The same measure, in the same setting: with `O=c1[nH]c2ccccc2o1` the entry was “inactive”.
Still for that read-out and setting: with `C=CCCC#N` the entry was “inactive”; with `CCC(=O)OC1(c2ccccc2)CCN(C)CC1`, “inactive”; with `Clc1ccc(C(Cl)(Cl)Cl)cn1`, “inactive”.
Turning to `CNC(=O)O/N=C(/CSC)C(C)(C)C`, the Potency entry was “inactive”.
Turning to `ClCC1CO1` (stereo not given), the Potency result is “inactive”.
Same read-out and setting: with `CCCOC(=O)c1cncn1C(C)c1ccccc1` (stereo not given) the entry was “inactive”.
`NC(=O)CS(=O)C(c1ccccc1)c1ccccc1` (stereo not given): the Potency entry was “inactive”.
On the same count and under the same terms, with `O=C1CCCCC1Cl` (stereo not given) the entry was “inactive”.
The same measure, in the same setting: with `CCCCS(=O)(=O)Cl` the entry was “inactive”.
Turning to `Brc1c(Br)c(Br)c(Br)c(Br)c1Br`, the activity change, negative = cytotoxic is -3.64% [at 6.97 µM] (inactive).
As for `O=CCCl`, the Potency result was “inactive”.
Same read-out and setting: with `COC1=CC(=O)O[C@@H](/C=C/c2ccccc2)C1` the entry was “inactive”.
Still for that read-out and setting: with `CCOC(=O)C(Cl)Cc1cc(-n2nc(C)n(C(F)F)c2=O)c(F)cc1Cl` (stereo not given) the entry was “inactive”.
Still for that read-out and setting: with `BrCc1ccc(Br)cc1` the entry was “inactive”.
Take `CCCCOC(C)=O`: the Potency entry was “inactive”.
Same read-out and setting: with `C=C(Cl)CSC(=S)N(CC)CC` the entry was “inactive”; with `CCN1CCCC1CNC(=O)C(O)(c1ccccc1)c1ccccc1` (stereo not given), “inactive”.
On the same count and under the same terms, with `CCCN1CCC[C@@H]2Cc3nc(N)ncc3C[C@H]21` the entry was “inactive”.
The same measure, in the same setting: with `COc1ccc(CN2CCNCC2)c(OC)c1OC` the entry was “inactive”; with `COP(=O)(OC)O/C(C)=C/C(=O)N(C)C`, “inactive”.
For the molecule `Cc1ccc(Cl)c(O)c1`, the Potency result was “inactive”.
Still for that read-out and setting: with `COC(=O)c1ccc(CBr)cc1` the entry was “inactive”.
